Data as given in PubChem BioAssay (Tox21).
Where “and” joins values, the source holds several entries; their conditions need not be identical. Equal entries are not always repeated. Results filed as inconclusive are left out. Calls of active or inactive are those of the source. Unless noted, calls follow the shape of the dose curve; as a rule, active = well fitted curve in the direction sought with a large enough effect in the repeat runs; inconclusive = weak or mixed curves; inactive = no such curve, though single readings can be large; an effect the other way counts as inactive or inconclusive.

What was measured:
[1] = qHTS assay to identify small molecule agonists of the vitamin D receptor (VDR) signaling pathway - cell viability counter screen (AID 743224); also: nearly all actives have a fitted effect of over 50% in size; also: potency is read from the fitted curve at half-maximal effect
How it was run: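 VDR-bla cells were preincubated 4 h at 37C/5% CO2, then exposed to compounds for 16 h. After the 2 h room-temperature bla FRET read, CellTiter-Glo was added to the same wells and luminescence read after 30 min.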

[2] = qHTS assay to identify small molecule agonists of the NFkB signaling pathway - cell viability counter screen (AID 1159515; calls by dose curve; also: nearly all actives have a fitted effect of over 55% in size; also: potency is read from the fitted curve at half-maximal effect)
How it was run: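 NFkB-bla ME-180 cells, 2,000/well, were plated overnight at 37 C, 5% CO2, then exposed to compounds in DMSO for 5 hr. After the bla FRET read, CellTiter-Glo was added to the same wells; luminescence was read after 30 min at room temperature.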

[3] = qHTS assay to identify small molecule agonists of the endoplasmic reticulum stress response signaling pathway - cell viability counter screen (AID 1159517; calls by dose curve; also: nearly all actives have a fitted effect of over 50% in size; also: potency is read from the fitted curve at half-maximal effect)
How it was run: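 Cells, HeLa ESRE-bla; density, 1,500/well; dosing, 5 hr at 37 C, 5% CO2; readout, CellTiter-Glo luminescence after 30 min RT.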

[4] = qHTS assay to identify small molecule antagonists of the retinoid-related orphan receptor gamma (ROR-gamma) signaling pathway - cell viability counter screen (AID 1159520); also: nearly all actives have a fitted effect of over 50% in size; also: potency is read from the fitted curve at half-maximal effect
How it was run: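 Cytotoxicity was read from cellular ATP (CellTiter-Glo luminescence) after 16 hr at 37 C with 1 uM doxycycline induction. The inducer was added 2 hr after compound transfer to Tet-on ROR gamma CHO cells.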

[5] = qHTS assay to identify small molecule agonists of the RXR signaling pathway - cell viability counter screen (AID 1159529); also: nearly all actives have a fitted effect of over 50% in size; also: potency is read from the fitted curve at half-maximal effect
How it was run: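 Counter screen: CellTiter-Glo luminescence. Cells: RXR-alpha-UAS-bla HEK 293T. Medium: 2% charcoal-stripped FBS. Treatment: 16 h, 37 C. Reagent incubation: 30 min, RT.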

[6] = qHTS assay to identify small molecule antagonists of the retinoid acid receptor (RAR) signaling pathway - cell viability counter screen (AID 1159551); also: nearly all actives have a fitted effect of over 35% in size; also: potency is read from the fitted curve at half-maximal effect
How it was run: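 C3RL4 cells were seeded overnight at 37 C, then treated with compounds plus 1 uM (final) retinol for 6 h at 37 C. Viability was read as ATP by CellTiter-Glo luminescence after 30 min at room temperature.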

[7] = qHTS assay to identify small molecule antagonists of the retinoic acid receptor (RAR) signaling pathway (AID 1159552; also: nearly all actives have a fitted effect of over 50% in size; also: potency is read from the fitted curve at half-maximal effect)
How it was run: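 Antagonism of retinol-induced RARE reporter activity was measured in C3RL4 cells. Exposure to compounds and 1 uM final retinol lasted 6 hr at 37 C, with luminescence as endpoint.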

[8] = qHTS assay to identify small molecule antagonists of the vitamin D receptor (VDR) signaling pathway - cell viability counter screen (AID 743225); also: nearly all actives have a fitted effect of over 50% in size; also: potency is read from the fitted curve at half-maximal effect
How it was run: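 Same-well multiplex: following 16 h treatment of HEK 293T cells carrying a UAS-driven beta-lactamase reporter with compound and agonist (3 nM final), and a 2 h FRET substrate step, CellTiter-Glo was added and luminescence read after 30 min.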

[9] = qHTS assay to identify small molecule agonists of the AP-1 signaling pathway - cell viability counter screen (AID 1159525; calls by dose curve; also: nearly all actives have a fitted effect of over 55% in size; also: potency is read from the fitted curve at half-maximal effect)
How it was run: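 Luminescent ATP readout (Cell Titer Glo, 30 min RT), normalised to DMSO and tetra n-octyl ammonium bromide controls. Cells were ME-180 AP-1-bla in 0.5% dialyzed FBS Opti-MEM, with a 5 h, 37 °C compound exposure.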

[10] = qHTS assay to identify small molecule agonists of the AP-1 signaling pathway (AID 1159526; calls by dose curve; also: potency is read from the fitted curve at half-maximal effect)
[11] = qHTS assay to identify small molecule antagonists of the estrogen related receptor (ERR) signaling pathway - cell viability counter screen (AID 1224818);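 also: series mostly up to about 46 µM; viability measured after 17.5 h of compound exposure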
How it was run: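 ERR reporter cells plated 6 h at 37 C/5% CO2, then compounds in DMSO pin-transferred and incubated 17.5 h at 37 C. Viability read as CellTiter-Fluor fluorescence after 30 min at 37 C.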

[12] = qHTS assay to identify small molecule agonists of the estrogen related receptor (ERR) signaling pathway (AID 1224820)
How it was run: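 ERR reporter cells (NTP line) plated 2,000/well, incubated 6 h at 37 C/5% CO2, then pinned with compounds in DMSO and held 18 h at 37 C. One-Glo added; luminescence read after 30 min at room temperature.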

[13] = system: estrogen-related receptor alpha (ERRalpha) with PGC-1alpha coactivator, human; assay: qHTS assay to identify small molecule antagonists of the estrogen related receptor signaling pathway with the pleiotropic PPARgamma coactivator (PGC) (AID 1224821; calls by dose curve)
How it was run: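 Cells engineered for PGC/ERR signalling (line from NTP) were plated 6 h at 37 C/5% CO2, then exposed to DMSO-dissolved compound for 18 h at 37 C. Luciferase activity was read by One-Glo luminescence after 30 min at room temperature.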

[14] = qHTS assay to identify small molecule antagonists of the estrogen related receptor signaling pathway with the pleiotropic PPARgamma coactivator (PGC) cell viability counter screen (AID 1224822; also: series mostly up to about 46 µM)
How it was run: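 PGC/ERR cells were seeded at 2,000 cells/well, rested 6 h at 37 C/5% CO2, then given compounds in DMSO by pin tool and incubated 17.5 h at 37 C. Viability came from CellTiter-Fluor fluorescence after 30 min.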

[15] = qHTS assay to identify small molecule agonists of the estrogen related receptor signaling pathway with the pleiotropic PPARgamma coactivator (PGC) (AID 1224823)
How it was run: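 PGC/ERR reporter cells were seeded, rested 6 h at 37 C/5% CO2, then exposed to compounds in DMSO by pin transfer for 18 h at 37 C. Luciferase activity was read as luminescence after One-Glo reagent and 30 min at room temperature.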

[16] = qHTS assay to identify small molecule agonists of the retinoic acid receptor (RAR) signaling pathway (AID 1159553)
How it was run: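 C3RL4 cells carrying a RARE luciferase reporter were plated overnight at 37 C, then exposed to compounds in DMSO for 6 hr at 37 C and 5% CO2. Luminescence was read 30 min after luciferase reagent addition at room temperature.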

[17] = qHTS assay to identify small molecule antagonists of the estrogen related receptor (ERR) signaling pathway (AID 1224819)
How it was run: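 ERR reporter cells were plated at 2,000 cells/well and left 6 h at 37 C/5% CO2 before pin-tool transfer of compounds in DMSO. After 18 h at 37 C, One-Glo was added and luminescence was read 30 min later at room temperature.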

[18] = biological target: Nuclear receptor ROR-gamma (Homo sapiens) (UniProt P51449); assay: qHTS assay to identify small molecule antagonists of the retinoid-related orphan receptor gamma (ROR-gamma) signaling pathway (AID 1159521; also: nearly all actives have a fitted effect of over 50% in size; also: potency is read from the fitted curve at half-maximal effect)
How it was run: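 Inducible-expression reporter assay: doxycycline (1 uM final) switched on RORγ in CHO cells bearing a ROR response element-luciferase construct, with test compounds present from 2 h beforehand. Decreased luminescence after 16 h defined antagonist activity.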

[19] = biological target: Retinoic acid receptor RXR-alpha (Homo sapiens) (UniProt P19793); assay: qHTS assay to identify small molecule agonists of the RXR signaling pathway (AID 1159527; calls by dose curve; also: nearly all actives have a fitted effect of over 35% in size)
Retinoic acid receptor RXR-alpha (Homo sapiens), sequence (P19793 whole entry, looked up): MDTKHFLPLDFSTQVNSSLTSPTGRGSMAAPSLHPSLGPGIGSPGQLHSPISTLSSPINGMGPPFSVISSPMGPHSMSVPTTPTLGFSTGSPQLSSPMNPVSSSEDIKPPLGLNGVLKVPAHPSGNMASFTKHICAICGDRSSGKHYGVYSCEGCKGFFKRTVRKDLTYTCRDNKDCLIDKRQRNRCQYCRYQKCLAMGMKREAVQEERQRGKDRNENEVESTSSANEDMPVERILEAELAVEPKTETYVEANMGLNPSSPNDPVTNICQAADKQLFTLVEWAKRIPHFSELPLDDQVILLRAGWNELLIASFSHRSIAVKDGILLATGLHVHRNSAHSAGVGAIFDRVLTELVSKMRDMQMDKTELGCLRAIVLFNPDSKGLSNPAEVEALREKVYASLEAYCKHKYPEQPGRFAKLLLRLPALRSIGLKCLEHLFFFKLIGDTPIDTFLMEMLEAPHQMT
How it was run: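 Compounds in DMSO were added to RXR-alpha-UAS-bla HEK 293T cells kept in 2% charcoal-stripped serum, and incubated 16 hr at 37 C with 5% CO2. Reporter signal came from a 2 hr B/G FRET substrate step.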

Measured: Potency

O=c1[nH]sc2cc(Cl)ccc12
active: [1] 29.8 µM | [4] 26.6 µM | [5] 26.8 µM
inactive: [2] | [3] | [6] | [7]

CCC1=C[C@@H]2CN(C1)Cc1c([nH]c3ccccc13)[C@@](C(=O)OC)(c1cc3c(cc1OC)N(C)[C@H]1[C@@](O)(C(=O)OC)[C@H](OC(C)=O)[C@]4(CC)C=CCN5CC[C@]31[C@@H]54)C2
active: [10] 0.107 µM
inactive: [1] | [8] | [2] | [3] | [4] | [9] | [6]

CSc1ccc2c(c1)C(N1CCN(C)CC1)Cc1ccccc1S2 (centres undefined)
active: [1] 23.7 µM | [2] 23.9 µM | [3] 19 µM | [5] 23.9 µM
inactive: [4] | [9] | [6]

CC(C)(C)CC(C)(C)c1ccc(OCCOCC[N+](C)(C)Cc2ccccc2)cc1
active: [1] 38.9 µM and 26.6 µM | [2] 24.5 µM | [3] 21.9 µM | [4] 54.4 µM | [9] 24.5 µM | [5] 6.91 µM and 4.77 µM | [6] 61.1 µM

Nc1ccc2cc(S(=O)(=O)O)cc(O)c2c1N=Nc1ccccc1C(F)(F)F
inactive: [1] | [2] | [3] | [4] | [9] | [10] | [5] | [7]

Cc1oc(-c2ccccc2)nc1CCC(=O)c1ccc(CC2SC(=O)NC2=O)cc1 (centres undefined)
inactive: [1] | [2] | [3] | [4] | [9] | [10] | [5] | [6] | [7]

CC/C(=C(\c1ccc(O)cc1)c1ccc(OCCN(C)C)cc1)c1ccccc1
active: [1] 17.4 µM | [8] 19.5 µM | [2] 49.1 µM | [3] 61.8 µM | [4] 34.4 µM | [9] 27.6 µM | [5] 21.9 µM | [7] 68.7 µM

CN(C)[C@@H]1C(=O)C(C(N)=O)=C(O)[C@@]2(O)C(=O)C3=C(O)c4c(O)ccc(Cl)c4[C@@H](O)[C@H]3C[C@@H]12
inactive: [1] | [2] | [3] | [4] | [9] | [10] | [5] | [6] | [7] | [11] | [12] | [13] | [14] | [15]

Cc1cccc(N(C)C(=S)Oc2ccc3c(c2)C2CCC3C2)c1 (centres undefined)
inactive: [1] | [8] | [2] | [3] | [4] | [9] | [6] | [7]

CC(=O)S[C@@H]1CC2=CC(=O)CC[C@]2(C)[C@H]2CC[C@@]3(C)[C@@H](CC[C@@]34CCC(=O)O4)[C@H]12
inactive: [1] | [2] | [3] | [4] | [9] | [10] | [6]

Cc1ccc(-n2nc(C(C)(C)C)cc2NC(=O)Nc2ccc(OCCN3CCOCC3)c3ccccc23)cc1
inactive: [1] | [8] | [2] | [3] | [4] | [9] | [10] | [6]

CC(C)C(C)(C)C(C)(C)C(C)(C)S
inactive: [2] | [3] | [4] | [9] | [5] | [6] | [11] | [14]

OC1(c2ccc(Cl)c(C(F)(F)F)c2)CCN(CCCC(c2ccc(F)cc2)c2ccc(F)cc2)CC1
active: [1] 13.3 µM | [8] 10.7 µM | [2] 12 µM | [3] 8.49 µM | [4] 9.44 µM | [9] 9.52 µM | [5] 6.74 µM

O=C1Cc2cc(CCN3CCN(c4nsc5ccccc45)CC3)c(Cl)cc2N1
active: [8] 23.9 µM | [2] 23.9 µM | [5] 23.9 µM | [17] 20.3 µM
inactive: [3] | [4] | [6] | [16] | [12] | [15]

Cc1onc(-c2c(Cl)cccc2Cl)c1C(=O)N[C@@H]1C(=O)N2[C@@H]1SC(C)(C)[C@@H]2C(=O)O
inactive: [1] | [8] | [2] | [3] | [4] | [9] | [5] | [6]

Oc1ccc2c(c1)-c1ccccc1C2
inactive: [1] | [2] | [3] | [18] | [9] | [10] | [5] | [6] | [7]

CCCCCCCC/C=C\CCCCCCCCOCCO
active: [1] 25.4 µM | [8] 9 µM | [2] 31.9 µM | [3] 31.9 µM | [18] 20 µM | [9] 25.4 µM | [5] 22.6 µM
inactive: [6]

CCCCCCCCCCCC(=O)NCCCN(C)C
active: [1] 21.9 µM | [8] 38.9 µM | [2] 54.9 µM | [3] 49 µM | [18] 30.6 µM | [5] 15.5 µM | [7] 54.5 µM

CCN(Cc1cccnc1)C(=O)c1cccc(Cl)c1[C@]1(C)C(=O)N(Cc2ccc(OC)cc2OC)c2ccc(Cl)cc21
inactive: [2] | [3] | [9] | [6]
active: [18] 9.05 µM

Fc1ccc(C(c2ccc(F)cc2)N2CCN(C/C=C/c3ccccc3)CC2)cc1
inactive: [2] | [3] | [9] | [10] | [6] | [7] | [12] | [15]
active: [1] 29.8 µM | [18] 23.7 µM | [17] 19.6 µM

COC(=O)c1cc(Cl)ccc1OC
inactive: [1] | [8] | [2] | [4] | [18] | [9] | [10] | [19] | [5] | [6]
